Unmarked numbers belong to inactive results. Records with an inconclusive call do not appear. Entries that show only a call come without a potency. The source made the active and inactive calls. Calls follow the shape of the dose curve; as a rule, active = well fitted curve in the direction sought with a large enough effect in the repeat runs; inconclusive = weak or mixed curves; inactive = no such curve, though single readings can be large; an effect the other way counts as inactive or inconclusive.
Experiments:
[1] = qHTS RealTime-Glo MT Cell Viability Assay in HEK293 cells - 40 hour (AID 1224874); settings: RealTime-Glo luminescence; max response: stronger effect = lower value; also: nearly all actives have a fitted effect of over 50% in size; also: potency is read from the fitted curve at half-maximal effect
Summary of the method: (§1)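 qHTS format; HEK293 cells with NanoLuc/prosubstrate reagent, 37 C/5% CO2 for 5 h pre-dosing; compounds 23 nL in DMSO; luminescence at each time point reflects viable cells.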

[2] = A CellTox Green Cytotoxicity Assay to monitor cytotoxicity in HEK293 cells - 24 hour (AID 1224875); also: nearly all actives have a fitted effect of over 45% in size; also: potency is read from the fitted curve at half-maximal effect; as to activity change: series mostly up to about 77 µM
Summary of the method: (§2)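 Each value comes from one timepoint of a single continuous run in which HEK293 cells with CellTox Green were exposed to compound for up to 40 h at 37 C, dye fluorescence rising with cell death.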

[3] = A CellTox Green Cytotoxicity Assay to monitor cytotoxicity in HepG2 cells - 16 hour (AID 1224876); also: nearly all actives have a fitted effect of over 45% in size; also: potency is read from the fitted curve at half-maximal effect
Summary of the method: (§3)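 Continuous culture of HepG2 cells with a membrane-impermeant DNA dye; rising fluorescence marks dead cells. Compound exposure lasted up to 40 h at 37 C, with reads every 8 h from 0 h.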

[4] = qHTS RealTime-Glo MT Cell Viability Assay in HepG2 cells - 32 hour (AID 1224877); also: nearly all actives have a fitted effect of over 55% in size
Summary of the method: (§4)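 HepG2 suspension premixed with RealTime-Glo reagents is plated at 600 cells per well and left 5 h at 37 C/5% CO2. Compounds in DMSO then go in, and bioluminescence reflecting viable cell number is recorded over 40 h.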

[5] = A CellTox Green Cytotoxicity Assay to monitor cytotoxicity in HepG2 cells - 24 hour (AID 1224878); also: nearly all actives have a fitted effect of over 45% in size; also: potency is read from the fitted curve at half-maximal effect
Summary of the method: as §3

[6] = A CellTox Green Cytotoxicity Assay to monitor cytotoxicity in HepG2 cells - 40 hour (AID 1224879); also: nearly all actives have a fitted effect of over 40% in size; also: potency is read from the fitted curve at half-maximal effect
Summary of the method: as §3

[7] = qHTS RealTime-Glo MT Cell Viability Assay in HEK293 cells - 0 hour (AID 1224880); also: nearly all actives have a fitted effect of over 45% in size; also: potency is read from the fitted curve at half-maximal effect; as to activity change, negative = cytotoxicity: top concentration of the series differs between compounds
Summary of the method: as §1

[8] = A CellTox Green Cytotoxicity Assay to monitor cytotoxicity in HEK293 cells - 32 hour (AID 1224881); also: nearly all actives have a fitted effect of over 40% in size; also: potency is read from the fitted curve at half-maximal effect
Summary of the method: as §2

[9] = A CellTox Green Cytotoxicity Assay to monitor cytotoxicity in HepG2 cells - 0 hour (AID 1224882); also: nearly all actives have a fitted effect of over 35% in size; also: potency is read from the fitted curve at half-maximal effect
Summary of the method: as §3

[10] = A CellTox Green Cytotoxicity Assay to monitor cytotoxicity in HepG2 cells - 32 hour (AID 1224883); also: nearly all actives have a fitted effect of over 50% in size; also: potency is read from the fitted curve at half-maximal effect
Summary of the method: as §3

[11] = A CellTox Green Cytotoxicity Assay to monitor cytotoxicity in HEK293 cells - 8 hour (AID 1224884); also: nearly all actives have a fitted effect of over 35% in size; also: potency is read from the fitted curve at half-maximal effect
Summary of the method: as §2

[12] = qHTS RealTime-Glo MT Cell Viability Assay in HepG2 cells - 16 hour (AID 1224885); also: nearly all actives have a fitted effect of over 50% in size
Summary of the method: as §4

[13] = qHTS RealTime-Glo MT Cell Viability Assay in HEK293 cells - 24 hour (AID 1224886); also: top concentration of the series differs between compounds; nearly all actives have a fitted effect of over 50% in size
Summary of the method: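 Reads taken at 0, 8, 16, 24, 32 and 40 h from the same wells. HEK293 cells (600/well) carried RealTime-Glo reagents from seeding, with compound added after a 5 h settle at 37 C.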

[14] = qHTS RealTime-Glo MT Cell Viability Assay in HEK293 cells - 8 hour (AID 1224887)
Summary of the method: as §1

[15] = A CellTox Green Cytotoxicity Assay to monitor cytotoxicity in HEK293 cells - 16 hour (AID 1224888); also: nearly all actives have a fitted effect of over 35% in size; also: potency is read from the fitted curve at half-maximal effect
Summary of the method: as §2

[16] = qHTS RealTime-Glo MT Cell Viability Assay in HepG2 cells - 8 hour (AID 1224873); also: nearly all actives have a fitted effect of over 55% in size
Summary of the method: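 HepG2 cells (600/well) mixed with RealTime-Glo MT reagent, settled 5 h at 37 C/5% CO2 before compound addition. Nonlytic NanoLuc luminescence from viable-cell prosubstrate reduction read repeatedly during 40 h treatment at 37 C.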

[17] = qHTS RealTime-Glo MT Cell Viability Assay in HepG2 cells - 0 hour (AID 1224889); also: nearly all actives have a fitted effect of over 50% in size; also: potency is read from the fitted curve at half-maximal effect
Summary of the method: as §4

[18] = A CellTox Green Cytotoxicity Assay to monitor cytotoxicity in HepG2 cells - 8 hour (AID 1224890); also: nearly all actives have a fitted effect of over 45% in size; also: potency is read from the fitted curve at half-maximal effect
Summary of the method: as §3

[19] = qHTS assay to identify small molecule antagonists of the estrogen receptor alpha (ER-alpha) signaling pathway using the BG1 cell line in the presence of 0.1 nM 17-beta-estradiol - cell viability counter screen (AID 1259241); also: nearly all actives have a fitted effect of over 40% in size
Summary of the method: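 Live-cell protease activity (CellTiter-Fluor fluorescence, 30 min) was read in the same wells after VM7Luc4E2 cells had been exposed to compounds with 0.1 nM 17beta-estradiol for 22 hr at 37C.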

[20] = qHTS assay to identify small molecule antagonists of the androgen receptor (AR) signaling pathway using the MDA cell line in the presence of 0.5 nM R1881 - cell viability counter screen (AID 1259242); also: nearly all actives have a fitted effect of over 45% in size
Summary of the method: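 Fluorescence from CellTiter-Fluor, which reports protease activity of live cells, was read 30 min after reagent addition to MDA-kb2 cells that had been incubated 16 hr with compound and 0.5 nM R1881.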

O=C(O)O
max response [1]: -2.54%
activity change [2]: 5.15% [at 6.97 µM, stronger effect = higher value]
cytotoxicity increase [3]: -0.218% [at 6.97 µM]
activity change, negative = cytotoxic [4]: 7.61% [at 6.97 µM]
cytotoxicity [5]: -2.66% [at 6.97 µM]
cytotoxicity increase [6]: -9.85% [at 6.97 µM]
activity change, negative = cytotoxicity [7]: 3.17% [at 6.97 µM]
cytotoxicity increase [8]: -1.24% [at 6.97 µM]
cytotoxicity [9]: 0.722% [at 6.97 µM]
cytotoxicity increase [10]: -9.49% [at 6.97 µM]
cytotoxicity increase [11]: -0.487% [at 6.97 µM]
activity change, negative = cytotoxic [12]: -0.68% [at 6.97 µM]
activity change, negative = cytotoxicity [13]: -0.471% [at 6.97 µM]
activity change, negative = cytotoxicity [14]: 1.73% [at 6.97 µM]
activity change [15]: 1.05% [at 6.97 µM, stronger effect = higher value]

Oc1cc(Cl)cc(Cl)c1Cl
Potency [16]: inactive
Potency [3]: inactive
Potency [4]: inactive
Potency [5]: inactive
Potency [6]: inactive
Potency [7]: inactive
Potency [8]: 50.2 µM (active)
Potency [9]: inactive
Potency [10]: inactive
Potency [12]: inactive
Potency [17]: inactive
Potency [18]: inactive
Potency [19]: inactive
Potency [20]: inactive

CCCCCCCC
max response [1]: -2.45%
Potency [2]: inactive
Potency [3]: inactive
Potency [4]: inactive
Potency [7]: inactive
Potency [8]: inactive
Potency [9]: inactive
Potency [10]: inactive
Potency [11]: inactive
Potency [12]: inactive
Potency [13]: inactive
Potency [14]: inactive
Potency [15]: inactive
Potency [17]: inactive
Potency [18]: inactive
Potency [19]: inactive
Potency [20]: inactive

CCc1oc2ccccc2c1C(=O)c1cc(I)c(O)c(I)c1
max response [1]: -23.8%
Potency [2]: inactive
Potency [3]: inactive
Potency [4]: inactive
Potency [5]: inactive
Potency [6]: inactive
Potency [7]: inactive
Potency [8]: inactive
Potency [9]: inactive
Potency [10]: inactive
Potency [11]: inactive
Potency [12]: inactive
Potency [13]: inactive
Potency [14]: inactive
Potency [15]: inactive
Potency [17]: inactive
Potency [18]: inactive
Potency [19]: inactive

Nc1ccc(NCCO)c([N+](=O)[O-])c1
max response [1]: 0.226%
Potency [2]: inactive
Potency [3]: inactive
Potency [4]: inactive
Potency [5]: inactive
Potency [6]: inactive
Potency [7]: inactive
Potency [8]: inactive
Potency [9]: inactive
Potency [10]: inactive
Potency [11]: inactive
Potency [12]: inactive
Potency [13]: inactive
Potency [14]: inactive
Potency [15]: inactive
Potency [18]: inactive

CC(C)(C)c1csc(-c2cc3cc(OCc4ccccc4CC(=O)O)ccc3o2)n1
Potency [1]: 38.9 µM (active)
Potency [2]: 54.9 µM (active)
Potency [3]: 54.9 µM (active)
Potency [4]: inactive
Potency [5]: 54.9 µM (active)
Potency [6]: 54.9 µM (active)
Potency [7]: inactive
Potency [8]: 54.9 µM (active)
Potency [9]: inactive
Potency [10]: 54.9 µM (active)
Potency [11]: inactive
Potency [17]: inactive
Potency [19]: inactive

O=c1[nH]c(=O)n([C@H]2C[C@H](O)[C@@H](CO)O2)cc1F
Potency [1]: 0.601 µM (active)
Potency [2]: inactive
Potency [3]: 6.01 µM (active)
Potency [4]: inactive
Potency [6]: 5.35 µM (active)
Potency [7]: inactive
Potency [8]: inactive
Potency [9]: 5.35 µM (active)
Potency [10]: 6.01 µM (active)
Potency [11]: inactive
Potency [14]: inactive
Potency [15]: inactive
Potency [18]: 6.01 µM (active)
Potency [19]: inactive

C[C@H]1NCc2cc(-c3ccc4c(=O)c(C(=O)O)cn(C5CC5)c4c3OC(F)F)ccc21
max response [1]: -6.6%
activity change [2]: -2.55% [at 15.8 µM, stronger effect = higher value]
cytotoxicity increase [3]: 1.43% [at 15.8 µM]
activity change, negative = cytotoxic [4]: -0.83% [at 15.8 µM]
cytotoxicity increase [6]: 1.86% [at 15.8 µM]
activity change, negative = cytotoxicity [7]: -10.2% [at 15.8 µM]
cytotoxicity increase [8]: -2.38% [at 15.8 µM]
cytotoxicity [9]: -0.836% [at 15.8 µM]
cytotoxicity increase [10]: -4.67% [at 15.8 µM]
activity change, negative = cytotoxicity [13]: -3.25% [at 15.8 µM]
activity change, negative = cytotoxicity [14]: -3.93% [at 15.8 µM]
activity change [15]: -0.109% [at 15.8 µM, stronger effect = higher value]
activity change, negative = cytotoxicity [17]: -7.36% [at 15.8 µM]
activity change, negative = cytotoxicity [19]: -0.503% [at 19 µM]
viability change, negative = cytotoxic [20]: -0.218% [at 19 µM]

CCCC(=O)OCOC(=O)C1=C(C)NC(C)=C(C(=O)OC)C1c1cccc(Cl)c1Cl (stereo not given)
max response [1]: 2.11%
Potency [2]: inactive
Potency [3]: inactive
Potency [4]: inactive
Potency [5]: inactive
Potency [6]: inactive
Potency [7]: 9.52 µM (active)
Potency [8]: inactive
Potency [9]: inactive
Potency [10]: inactive
Potency [11]: inactive
Potency [12]: inactive
Potency [13]: inactive
Potency [14]: inactive
Potency [15]: inactive
Potency [17]: 10.7 µM (active)
Potency [19]: inactive
Potency [20]: inactive

O=C(O)CN(CCN(CC(=O)O)CC(=O)O)CC(=O)O
viability change, negative = cytotoxic [16]: -13.2% [at 2.72 µM]
Potency [3]: 1.74 µM (active)
Potency [5]: 1.74 µM (active)
Potency [6]: 1.96 µM (active)
activity change, negative = cytotoxicity [7]: 0.0989% [at 2.72 µM]
Potency [9]: 1.74 µM (active)
Potency [10]: 1.74 µM (active)
Potency [11]: 1.96 µM (active)
activity change, negative = cytotoxicity [13]: 5.68% [at 2.72 µM]
activity change, negative = cytotoxicity [14]: -1.21% [at 2.72 µM]
Potency [15]: 1.96 µM (active)
activity change, negative = cytotoxicity [17]: -5.49% [at 2.72 µM]
Potency [18]: 1.74 µM (active)
activity change, negative = cytotoxicity [19]: -6% [at 3.27 µM]
viability change, negative = cytotoxic [20]: 4.5% [at 3.26 µM]

Reference: PubChem BioAssay (Tox21)
